According to PubChem BioAssay AID492952 (Southern Research Specialized Biocontainment Screening …, 2010):
In all, about 2,300 compounds went through this assay and about 1,500 (65%) were called active. No rule for the calls is given here. So high a share suggests a set chosen from earlier hits. The list shows a part of the results. Results with a measured potency or affinity are listed apart.

Assay: replicating M. tuberculosis growth inhibition, dose response, non-replicating M. tuberculosis project, H37Rv (AID 492952);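 also: Mycobacterium tuberculosis grown in culture; growth inhibition read after a week of incubation; 0% = bacteria alone untreated and 100% = bacteria with high antibiotic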
Settings: series mostly up to 50 µM; inhibition: at the top concentration

Compound | inhibition
O=C(N/N=C/C=C/c1ccccc1)c1cccs1 | 2.93% (inactive)
O=C(Nc1cccnc1)c1cc(Cl)ccc1Cl | 2.63% (inactive)
Cn1c(-c2cccc([N+](=O)[O-])c2)cnc1NCc1cccc(F)c1 | -0.03% (inactive)
O=C1OC(/C=C/c2ccccc2)=NC/1=C\c1cccnc1 | 8.72% (inactive)
Cc1ccccc1C1=N/C(=C/c2cccnc2)C(=O)O1 | -9.98% (inactive)
O=C(COc1ccc2ccccc2c1Br)N1CCCC1 | 11.9% (inactive)
Cc1cc(OCCCn2ccnc2)ccc1C(C)C | 8.68% (inactive)
Cc1ccc(C(=O)COC(=O)CCc2ccc(S(=O)(=O)N3CCCCC3)cc2)cc1 | -2.89% (inactive)
O=S(=O)(c1ccc(Cl)c2ccccc12)N1CCCC1 | -2.3% (inactive)
CCOC(=O)C1CCCN(Cc2nc(Cc3ccccc3Cl)no2)C1 (centres undefined) | -3.11% (inactive)
COc1cc(NC(=O)N2CCOCC2)cc(OC)c1 | 2.67% (inactive)
O=C(COc1c(Br)cc(Br)c2cccnc12)N1CCCCC1 | 1.93% (inactive)
Cc1cc(C)nc(SC2CC(=O)N(c3ccc(C)c(C)c3)C2=O)n1 (centres undefined) | -0.48% (inactive)
CC(=O)Nc1ccc(NC(=O)[C@@H]2CCCC[C@@H]2C(=O)O)cc1 | 6.64% (inactive)
Cc1nc(C(=O)Nc2ccccc2)sc1C(=O)Nc1ccccc1 | -3.5% (inactive)
NC(N)=N/N=C/c1cc([N+](=O)[O-])ccc1O | -0.86% (inactive)
NC(=O)N/N=C\c1cc(Br)ccc1O | 1.43% (inactive)
O=C1N=c2ccccc2=C1c1c(O)n(-c2cccc(F)c2)[nH]c1=O | 4.88% (inactive)
N/C(=N\OC(=O)c1cccc(Br)c1)c1ccc([N+](=O)[O-])cc1 | -3.85% (inactive)
Cc1ccc(C(=O)O/N=C(\N)c2cccc([N+](=O)[O-])c2)cc1 | 8.71% (inactive)
O=C(Cc1c(F)cccc1Cl)Nc1ncc([N+](=O)[O-])s1 | 6.48% (inactive)
N/C(=N\OC(=O)c1cccc2ccccc12)c1cccnc1 | 11.1% (inactive)
O=C(COc1ccccc1)Nc1ccc(F)cc1 | 8.73% (inactive)
CCCNC(=O)NC(=O)COc1ccc2oc3ccccc3c2c1 | 7.11% (inactive)
N#CC1=C(N)Oc2c(ccc3cccnc23)C1c1ccccc1 (centres undefined) | 1.24% (inactive)

Compound | inhibition
O=C(NCCc1cccc(Cl)c1)c1cc2ccccc2oc1=O | -3.15% (inactive)
COCCCC1CCN(Cc2nc(-c3ccccc3)no2)CC1 | -5.23% (inactive)
CC(C)(C)OC(=O)NCCC(=O)Oc1ccc2ccc(=O)oc2c1 | -10.2% (inactive)
O=C(NC(=S)Nc1ccc(F)cc1)C1CCCCC1 | 8.98% (inactive)
O=C(N/N=C/c1cccc([N+](=O)[O-])c1O)c1cccs1 | 10.5% (inactive)
O=C(O)c1ccccc1C(=O)NNc1ccc(Cl)cc1 | 9.18% (inactive)
O=C(O)c1ccccc1-c1ccccc1C(=O)Nc1nc2ccccc2s1 | 14% (inactive)
O=C(NCCN1C(=O)S/C(=C\c2ccccc2F)C1=O)C1CCN(S(=O)(=O)c2cccs2)CC1 | 4.18% (inactive)
O=S(=O)(Nc1ccc(O)c2ccccc12)c1ccc(F)cc1 | -0.46% (inactive)
O=c1cc(-c2ccccc2Cl)oc2c([N+](=O)[O-])c(O)cc(O)c12 | -1.85% (inactive)
CCC1CCC(c2nnc(-c3ccc([N+](=O)[O-])cc3)o2)CC1 (centres undefined) | 10.4% (inactive)
Cc1ccc(-c2nnc(Cc3ccc([N+](=O)[O-])cc3)o2)cc1 | -1.75% (inactive)
COc1ccc(Cc2nnc(SCc3ccc([N+](=O)[O-])cc3)o2)cc1 | 4.06% (inactive)
Cc1nc(Cl)nc(N(C)c2ccccc2)c1[N+](=O)[O-] | 4.31% (inactive)
O=C1CCCCC1Sc1nnc(-c2ccc3c(c2)OCO3)o1 (centres undefined) | -1.32% (inactive)
C(=C\c1ccccc1)/CSc1nc2ncccc2[nH]1 | 6.43% (inactive)
O=C(CCSc1ccccc1)N1CCCC1 | 3.77% (inactive)
CCS(=O)(=O)c1ncc(Cl)c(C(=O)Nc2ccc(S(=O)(=O)N3CCC(C)CC3)cc2)n1 | -3.77% (inactive)
CCCC(O)(CCC)C(=O)NNc1ccc(C)cc1 | 10.7% (inactive)
COc1ccc(CNC(=O)COC(=O)C2CC3C=CC2C3)cc1 (centres undefined) | 4.96% (inactive)
CCCCNC(=O)Cc1ccc(C)cc1 | -4.22% (inactive)
CC(C)CSc1nnc2c3ccccc3n(C)c2n1 | 1.04% (inactive)
O=C(c1cc2ccccc2o1)c1nc2c(n1O)CCCCC2 | 5.04% (inactive)
O=C(Nc1ccccc1)c1ccc(Br)o1 | 12.3% (inactive)
CCCOC(=O)c1ccc(NC(=O)Cc2cccs2)cc1 | 14% (inactive)

Compound | inhibition
CCCCOC(=O)c1ccc(NC(=O)C2CCCO2)cc1 (centres undefined) | 20.4% (inactive)
CCCOC(=O)c1ccc(NC(=O)C2C3C=CC(O3)C2C(=O)O)cc1 (centres undefined) | 3.84% (inactive)
CC1CCN(S(=O)(=O)c2cccc(C(=O)Oc3ccc([N+](=O)[O-])cc3)c2)CC1 | -2.52% (inactive)
C=CCN(CC=C)C(=O)Cc1ccc(F)cc1 | -3.08% (inactive)
O=C(CCNc1cccc(F)c1)c1cccc([N+](=O)[O-])c1 | -0.17% (inactive)
Nc1ccccc1C(=O)NNC1=C(C(=O)C(F)(F)F)CCC1 | -1.02% (inactive)
COc1ccc(C)c2sc(NC(=O)CCS(=O)(=O)c3ccccc3)nc12 | 4.31% (inactive)
O=C(NC1CCCC1)c1cc(-c2cccs2)on1 | 1.34% (inactive)
Cc1ccc(-c2nnc(-c3cccs3)o2)cc1 | 0.17% (inactive)
CN1C(=O)CC(N2CCC(c3nc4ccccc4s3)CC2)C1=O (centres undefined) | -6.77% (inactive)
COc1ccc(OCCOC(=O)CCS(=O)(=O)c2ccc(C)cc2)cc1 | 0.82% (inactive)
CSc1ccc(COC(=O)CCS(=O)(=O)c2ccc(C)cc2)cc1 | 6.07% (inactive)
O=C(COc1ccc(F)cc1)Nc1ccc2c(c1)OCCO2 | 25.3% (inactive)
O=C(CCS(=O)(=O)c1ccc(Cl)cc1)Oc1ccc2c(c1)OCO2 | 2.49% (inactive)
Cc1ccc(NC(=O)CC2SC3=NCCCN3C2=O)c(C)c1 (centres undefined) | 4.67% (inactive)
CC(C)c1ccc(C2=C(O)c3ccccc3C(=O)C2=O)cc1 | -2.49% (inactive)
Cc1ccc(C(=O)CCC2CCCC2=O)cc1 (centres undefined) | -3.32% (inactive)
CC1CCCN(CCSc2ccc(Cl)cc2)C1 (centres undefined) | 12.8% (inactive)
NCCCN1CCOCC1 | -1.85% (inactive)
CC(CN1CCOCC1)OC(=O)c1ccc2c(c1)OCCO2 (centres undefined) | 0.51% (inactive)
CCOC(=O)Nc1ccc2c(c1)N(C(=O)CCN1CCOCC1)c1ccccc1S2=O (centres undefined) | 2.63% (inactive)
Clc1ccc(SCCCCN2CCNCC2)cc1 | 4.18% (inactive)
CCOC(=O)C1CCN(CCCSc2ccc(Cl)cc2)CC1 | -0.24% (inactive)
O=Cc1ccc(-c2ccc(Cl)cc2Cl)[nH]1 | 22.4% (inactive)
O=C(CCCSc1nc2ccccc2s1)NCc1ccco1 | -2.55% (inactive)

Compound | inhibition
Fc1ccc(COc2ccc(-c3nnco3)cc2)cc1 | 0.98% (inactive)
COC(=O)CCSCc1cn2cc(Cl)ccc2n1 | -0.87% (inactive)
Cc1cc2n(n1)SC(Nc1ccccc1)N2 (centres undefined) | 3.35% (inactive)
CC(C)n1c(=S)[nH]c2ccccc2c1=O | 3.34% (inactive)
CC(C)(C)NCc1cc(Br)ccc1OC1CCCC1 | 4.3% (inactive)
COc1ccc(-n2c3c(cc(C(=O)NNc4ccccc4)c2=O)C(=O)CC(C)(C)C3)cc1 | -1.68% (inactive)
Clc1ccccc1OCc1nnc(-c2ccccc2)o1 | 4.87% (inactive)
c1ccc(Cc2nnc(-c3ccccc3)o2)cc1 | 2.02% (inactive)
O=C1NC(=S)S/C1=C\c1ccc(SCc2ccco2)o1 | -0.39% (inactive)
CN(CC(=O)Nc1ccc(Cl)cc1)C1CCCCC1 | -1.09% (inactive)
COc1ccc(OCCCC(=O)Nc2ccc(N3CCOCC3)cc2)cc1 | -1.48% (inactive)
Cc1ccc(C(=O)C=CNNC(=O)c2ccccc2)cc1 | 10.6% (inactive)
O=C(C1CCN(C2CC(=O)N(Cc3ccccc3)C2=O)CC1)N1CCCCCC1 (centres undefined) | -5.07% (inactive)
CC(C)CN(Cc1c(O)ccc2ccccc12)CC(C)C | 5.53% (inactive)
O=C(NCCSc1ccccc1)c1ccc(Br)cc1 | -3.27% (inactive)
CCOc1ccc(NC(=O)CCNC(=O)c2ccc(Br)cc2)cc1 | 11.1% (inactive)
COc1ccc(C(=O)C=CNNC(=O)c2ccc(Cl)cc2)cc1 | 1.86% (inactive)
COc1ccccc1CCNC(=O)c1ccc(C)o1 | 3.56% (inactive)
O=C(Oc1cccc2cccnc12)c1cccc(-n2cnnn2)c1 | -0.76% (inactive)
Cc1cccc(C2=N/C(=C\c3cccnc3)C(=O)O2)c1 | 0.69% (inactive)
Cc1ccc(C2=N/C(=C\c3cccnc3)C(=O)O2)cc1 | -1.93% (inactive)
CN(CCCCOc1ccc(F)cc1)Cc1ccccc1 | -6.23% (inactive)
CN(CCOCCOc1ccc(F)cc1)Cc1ccccc1 | -0.16% (inactive)
O=C1CC(N2CCN(c3ccccc3)CC2)C(=O)N1CCc1ccccc1 (centres undefined) | 3.41% (inactive)
O=C(COc1ccccc1)NC1CCCCC1 | 4.93% (inactive)

Compound | inhibition
CC(NC(=O)COc1ccccc1F)C1CC2CCC1C2 (centres undefined) | 10.3% (inactive)
O=C(NCCC1=CCCCC1)c1coc(=O)c(Br)c1 | -8.02% (inactive)
COc1cc(/C=N/Nc2cccc3cccnc23)cc(OC)c1O | 0.63% (inactive)
COc1ccc(N2CCN(CC(=O)NC(=O)NC(C)(C)C)CC2)cc1 | -7.18% (inactive)
COc1ccc(OCC(=O)Nc2ccc(N3CCN(C(=O)c4ccco4)CC3)cc2)cc1 | 2.2% (inactive)
CN(C)Cc1ccccc1Sc1ccc(Br)cc1 | 4.09% (inactive)
CC1CCCN(CCCOc2ccc([N+](=O)[O-])cc2)C1 (centres undefined) | -7.03% (inactive)
O=C1c2ccccc2C(=O)N1CCOc1ccc(F)cc1 | -6.11% (inactive)
COc1ccccc1N=Cc1nc(-c2ccccc2)oc1OC(C)=O | 9.47% (inactive)
COc1ccc(N=Cc2nc(-c3ccccc3)oc2OC(C)=O)cc1 | 9.7% (inactive)
CC1(C)CC(=O)C2=C(C1)OC(N)=C([N+](=O)[O-])C2c1ccc(C#N)s1 (centres undefined) | 25.2% (inactive)
C/C(=N\NC(=O)COc1cccc(C)c1)c1ccc2ccccc2c1O | 5.19% (inactive)
Cc1ccc(N2C(=O)CC(Sc3nccc(C)n3)C2=O)cc1 (centres undefined) | 3.55% (inactive)
CCOC(=O)N1CCC(NC(=O)C2CCN(c3nc(-c4ccc(OC)cc4)no3)CC2)CC1 | -1.07% (inactive)
COc1cccc(C(=O)C2CCCN(CC3=Cc4cc(OC)ccc4OC3)C2)c1 (centres undefined) | 9.31% (inactive)
O=C(CCC1CCCC1)NCc1ccccn1 | -3.52% (inactive)
COc1cccc(CC2(CO)CCCN(Cc3sc(N4CCCC4)nc3Cl)C2)c1 (centres undefined) | 0.34% (inactive)
CN1C(=O)CC(Sc2ccccc2C(=O)O)C1=O (centres undefined) | -2.37% (inactive)
CC(C)=CC1C(C(=O)Nc2ccc(Br)cn2)C1(C)C (centres undefined) | 8.89% (inactive)
C/C(=C\C(=O)c1ccc(Br)cc1)NNC(=O)c1ccccc1 | 20.2% (inactive)
Cn1[nH]c(-c2ccccc2)c(/C=N/O)c1=O | 3.15% (inactive)
COc1ccc(C(O)CNc2ccc(C)cc2)cc1 (centres undefined) | -0.87% (inactive)
CCOc1ccc(NCC(=O)c2ccc(C)cc2)cc1 | 11.1% (inactive)
CCOc1ccc(NC(=O)Cn2sc3nc(C)cc(C)c3c2=O)cc1 | -4.28% (inactive)
